Experiment [1] is described as follows: qHTS for compounds that reverse cellular toxicity of Amyloid beta (A-beta) peptide in yeast: LOPAC Validation Assay (AID 720559).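 Further: plate controls were DMSO for no effect and equimolar ferric chloride plus clioquinol rescue for full effect.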 The method in brief:
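OD600 growth readout after 48 hr at 30 C; A-beta-toxic yeast plus pinned compounds in medium. Normalization: DMSO = negative, equimolar FeCl3 + clioquinol = positive.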
(In general: qHTS replaces the single test concentration by a dilution series.)

Experiment [2] in a line: qHTS for Activators of Parkin Expression: LOPAC Validation Assay (NLuc Reporter) (AID 720572). A digest of the protocol: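 Compound effects on Parkin promoter activity were measured as NanoLuc luminescence after 24 h at 37 C. The neuronal reporter line also carried FLuc, which was read first. LOPAC compounds were tested at 7 concentrations, with normalization to DMSO (0%) and positive control (100%).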

In experiment [3] the target is T1, Hexokinase-4 (Homo sapiens) + Glucokinase regulatory protein (Homo sapiens) (UniProt P35557+Q14397). Kind of experiment: qHTS assay for inhibitors of recombinant human GCK-GKRP interaction: Diaphorase-coupled assay (AID 743205). A digest of the protocol: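 Resorufin fluorescence (525/590 nm), read each minute over 30 min, reports GCK activity coupled via G6PDH and diaphorase. Reaction: 10 nM GST-GCK, 10 nM FLAG-GKRP, 5 mM glucose, 0.4 mM ATP, 0.15 mM NADP+, 0.1 mM resazurin.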
T1 sequence (P35557 whole entry, looked up): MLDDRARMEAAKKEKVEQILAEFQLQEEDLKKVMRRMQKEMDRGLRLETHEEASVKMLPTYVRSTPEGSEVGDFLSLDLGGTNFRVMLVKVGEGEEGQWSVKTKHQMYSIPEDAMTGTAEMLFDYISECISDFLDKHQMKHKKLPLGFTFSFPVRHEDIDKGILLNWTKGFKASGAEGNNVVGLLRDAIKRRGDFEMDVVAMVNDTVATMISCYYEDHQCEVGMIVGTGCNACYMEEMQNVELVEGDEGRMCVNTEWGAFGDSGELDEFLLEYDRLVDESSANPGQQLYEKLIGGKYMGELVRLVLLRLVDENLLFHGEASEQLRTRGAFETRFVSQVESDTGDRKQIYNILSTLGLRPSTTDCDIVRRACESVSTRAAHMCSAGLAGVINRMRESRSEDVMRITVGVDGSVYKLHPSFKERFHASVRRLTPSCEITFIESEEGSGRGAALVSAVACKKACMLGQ
T1 sequence (Q14397 whole entry, looked up): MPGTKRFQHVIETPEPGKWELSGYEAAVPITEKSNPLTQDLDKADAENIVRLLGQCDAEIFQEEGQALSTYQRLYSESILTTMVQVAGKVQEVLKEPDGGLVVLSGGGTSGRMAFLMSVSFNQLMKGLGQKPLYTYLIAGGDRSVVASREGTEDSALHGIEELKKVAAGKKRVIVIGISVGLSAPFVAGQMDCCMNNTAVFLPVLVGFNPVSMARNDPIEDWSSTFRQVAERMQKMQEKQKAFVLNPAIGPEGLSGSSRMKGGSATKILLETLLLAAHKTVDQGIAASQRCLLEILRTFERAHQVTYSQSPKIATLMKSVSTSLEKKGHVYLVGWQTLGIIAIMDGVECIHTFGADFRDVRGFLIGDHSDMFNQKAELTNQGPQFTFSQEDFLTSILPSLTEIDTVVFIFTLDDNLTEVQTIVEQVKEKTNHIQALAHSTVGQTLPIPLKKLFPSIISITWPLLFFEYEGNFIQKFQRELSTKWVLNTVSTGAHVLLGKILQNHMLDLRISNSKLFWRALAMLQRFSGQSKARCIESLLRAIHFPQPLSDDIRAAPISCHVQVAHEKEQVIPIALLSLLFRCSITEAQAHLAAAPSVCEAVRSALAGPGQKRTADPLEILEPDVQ

Experiment [4] concerns the target T1, Hexokinase-4 (Homo sapiens) + Glucokinase regulatory protein (Homo sapiens). Kind of experiment: qHTS assay for inhibitors of recombinant human GCK-GKRP interaction: ADP-Glo assay (AID 743206).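 Further: plate controls were DMSO plus enzyme for no effect and no enzyme for full effect.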 The method in brief: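 Pin-transferred compounds meet a 15 nM GST-GCK/15 nM FLAG-GKRP/2 uM S6P mix (dispense concentrations). ATP is then added to 0.4 mM final with 5 mM glucose, and the reaction runs 60 min at room temperature. ADP is quantified luminescently.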

Experiment [5] has the same target. The experiment in a line: qHTS assay for inhibitors of recombinant human GCK-GKRP interaction: HTRF assay (AID 743207).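 Further: 0% = DMSO with GCK present and -100% = DMSO wells lacking GCK.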 The method in brief: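 HTRF read-out (ex 320 nm; 615/665 nm emission) after 60 min RT equilibration of 5 nM GST-GCK, 5 nM FLAG-GKRP, 2 uM S6P, compound and anti-FLAG/anti-GST detection antibodies; signal normalized between DMSO wells with and without GCK.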

The nature of experiment [6]: qHTS Assay for Identifying Gametocytocidal Compounds (AID 743244). Further: potency means the concentration at half of the fitted maximal effect.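 On max response: on the % scale 0 is the no-effect control and ±100 the full control effect; actives lower the fluorescent signal which means gametocytes are killed.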 The following applies: P. falciparum 3D7 stage III-V gametocytes, alamarBlue, 72 h; max response: stronger effect = lower value. A digest of the protocol: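 Late gametocytes (III–V), P. falciparum 3D7; 72 h drug, then 24 h alamarBlue; resazurin reduction read by fluorescence.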
The nature of experiment [7]: qHTS profiling of the MIPE4 collection as inhibitors of Plasmodium falciparum (3D7) proliferation (AID 743344; call rule not given here;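 further: scaled between DMSO vehicle wells and 0.29 µM artemisinin as full inhibition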). The settings on record: P. falciparum 3D7 in erythrocytes, SYBR Green DNA fluorescence, 72 h; at 28.5 µM (top of the series) unless noted. A digest of the protocol:
(§1)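 Parasite DNA was quantified by SYBR Green I fluorescence (ex 485, em 535 nm) after overnight lysis in saponin/Triton buffer at room temperature. Cultures at 0.3% parasitemia and 2.5% hematocrit were first exposed to compound for 72 h at 37 C; signals were normalised to artemisinin (0.29 uM) and vehicle wells.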

Experiment [8] is described as follows: qHTS profiling of the MIPE4 collection as inhibitors of Plasmodium falciparum (DD2) proliferation (AID 743345; call rule not given here). The settings on record: P. falciparum Dd2 in erythrocytes, SYBR Green DNA, 72 h; at 28.5 µM (top of the series) unless noted. A digest of the protocol:
as §1

Experiment [9] in a line: qHTS profiling of the MIPE4 collection as inhibitors of Plasmodium falciparum (DD2) proliferation (Rep 2) (AID 743346; call rule not given here). The following applies: P. falciparum Dd2 in erythrocytes, SYBR Green DNA, 72 h; at 28.5 µM (top of the series) unless noted. The method in brief:
as §1

Experiment [10] can be described thus: qHTS assay for small molecule agonists of the antioxidant response element (ARE) signaling pathway measured by Nrf2-dependant transcriptional activity (AID 720636; active means well fitted curve in the direction sought with a large enough effect in the repeat runs; an effect the other way counts as inactive or inconclusive;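 further: HepG2 cells with an ARE-driven luciferase reporter; % of control where 0% means no effect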). A digest of the protocol: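 HepG2 ARE-luc reporter line, 1% dialyzed FBS; 6 hr attachment at 37 C, compound pinned in, 16 hr at 37 C/5% CO2; ONE-Glo, 30 min RT, luminescence read.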
Experiment [11] can be described thus: qHTS assay for small molecule agonists of the antioxidant response element (ARE) signaling pathway measured by Nrf2-dependant transcriptional activity - cell viability counter screen (AID 720653; active means well fitted curve in the direction sought with a large enough effect in the repeat runs; an effect the other way counts as inactive or inconclusive; further: on the % scale 0 is the no-effect control and ±100 the full control effect). The settings on record: ARE-bla HepG2 viability, CellTiter-Glo ATP luminescence, 16 h; max response: stronger effect = lower value. A digest of the protocol:
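Cytotoxicity counter screen: intracellular ATP quantified by CellTiter-Glo luminescence in the same ARE-bla HepG2 plates, after 16 h compound exposure and a 2 h beta-lactamase substrate step.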

Experiment [12] can be described thus: qHTS assay for cell viability of HEK293 cells (AID 743288). Further: on the % scale 0 is the no-effect control and ±100 the full control effect; nearly all actives have a fitted effect of over 50% in size. The following applies: ATP luminescence (CellTiter-Glo), 18 h; max response: stronger effect = lower value. A digest of the protocol:
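ATP luminescence (CellTiter-Glo) reports metabolically competent cell number after parental HEK293 cells, 2,000/well, were treated with DMSO-dissolved compounds for 18 h at 37 C; reagent incubation 30 min, room temperature.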

Experiment [13] can be described thus: qHTS assay for cell viability of the p53RE-bla HCT-116 cell line (AID 743292). Further: on the % scale 0 is the no-effect control and ±100 the full control effect; nearly all actives have a fitted effect of over 55% in size. The method in brief: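 Luminescent ATP quantitation (CellTiter-Glo) served as the viability read-out; reagent was added after 16 h compound exposure at 37 C and read after 30 min at room temperature. Cells: p53RE-bla HCT-116, 4,000 per well.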

Each structure is given as a SMILES string. Several values for one entry are separate records, joined by “and”; a condition that tells them apart may be missing. Equal values may be shown once. Inconclusive results are not listed. Activity calls are given as the source filed them. Unless noted, the call rests on the fitted dose curve; in most records, active means well fitted curve in the direction sought with a large enough effect; inconclusive means small, poorly fitted or top-dose-only effect, or another doubt; inactive means no such curve, though single readings can be large; an effect the other way counts as inactive or inconclusive.

Regarding `NCCCCCC(=O)O`, the result in experiment [1] and in experiment [2] was inactive. For the same compound, the Potency result in [3], in [4] and in experiment [5] was “inactive” each time. For the same compound, in [6], the max response is -0.169% (inactive) and -6.11% (inactive). Moreover, the parasite growth, % of DMSO control in [7] was 417%. Besides, in experiment [8], the parasite growth remaining, % of DMSO control (lower = more inhibition) stood at 91.3%. For the same compound, the parasite growth, % of control (lower = inhibition) in [9] came to 118%.
On to `Cc1cc(C(C)(C)C)cc(C)c1CC1=NCCN1`, for which the call in [1] and in experiment [2] was inactive. Further, the Potency entry in experiment [3], in [4] and in experiment [5] was “inactive” throughout. The max response in experiment [6] was 3.97% (inactive) and -5.84% (inactive). Also, the parasite growth, % of control (lower = inhibition) in [9] was 17.1%.
With `COc1ccccc1OCCNCC(O)COc1cccc2[nH]c3ccccc3c12` (centres undefined), the call in [1] and in experiment [2] was inactive. The Potency entry in experiment [3], in experiment [4] and in experiment [5] was “inactive” in each case. The max response in [6] is 6.87% (inactive) and 32.1% (inactive). The same compound had a parasite growth, % of DMSO control in [7] of 16.5%. Further, the parasite growth remaining, % of DMSO control (lower = more inhibition) in [8] is 17.9%. Further, the parasite growth, % of control (lower = inhibition) in experiment [9] turned out to be 20.7%.
Take `Nc1nnc(-c2cccc(Cl)c2Cl)c(N)n1`: the outcome in experiment [1] and in experiment [2] was inactive. Moreover, the Potency entry in experiment [3], in experiment [4] and in experiment [5] was “inactive” in each case. Also, the max response in [6] was 5.45% (inactive) and 12.4% (inactive). The parasite growth, % of DMSO control in experiment [7] turned out to be 93.8%. Besides, in experiment [8], the parasite growth remaining, % of DMSO control (lower = more inhibition) came out at 98%. In addition, the parasite growth, % of control (lower = inhibition) in experiment [9] was determined as 104%.
For the compound `OCCN1CCN(CCCN2c3ccccc3Sc3ccc(C(F)(F)F)cc32)CC1`, the result in [1] and in experiment [2] was inactive. The Potency result in experiment [3], in experiment [4] and in experiment [5] was “inactive” in each case. The same compound displayed a parasite growth, % of DMSO control in experiment [7] of 7.22%. Besides, the parasite growth remaining, % of DMSO control (lower = more inhibition) in experiment [8] came to 10.5%. In addition, in experiment [9], the parasite growth, % of control (lower = inhibition) came out at 23.4%.
With `NC12CC3CC(CC(C3)C1)C2`, the compound was classed as inactive in [1] and in [2]. For the same compound, the Potency entry in experiment [3], in experiment [4] and in [5] was “inactive” in each case. Besides, in experiment [6], the max response was -8.46% (inactive). This compound showed a parasite growth, % of DMSO control in experiment [7] of 11.2%. Besides, in experiment [8], the parasite growth remaining, % of DMSO control (lower = more inhibition) was determined as 72%. The parasite growth, % of control (lower = inhibition) in [9] is 25.9%.
Turning to `Clc1ccccc1C(c1ccccc1)(c1ccccc1)n1ccnc1`, the compound was called inactive in experiment [1] and in experiment [2]. Moreover, the Potency result in experiment [3], in experiment [4] and in experiment [5] was “inactive” each time. Also, the Potency in [6] is 2.51 µM (active) and 2.09 µM (active). In experiment [7], this compound came in with a parasite growth, % of DMSO control of 4.91%. Also, in experiment [8], the parasite growth remaining, % of DMSO control (lower = more inhibition) stood at 6.19%. Moreover, in experiment [9], the parasite growth, % of control (lower = inhibition) turned out to be 11%.
With `CN(C)c1nc(N(C)C)nc(N(C)C)n1`, the outcome in [1] and in [2] was inactive. The Potency entry in experiment [3], in experiment [4] and in experiment [5] was “inactive” in each case. Moreover, the max response in experiment [6] was 17.1% (inactive) and -2.91% (inactive). Further, in [7], the parasite growth, % of DMSO control came to 89.4%. The parasite growth remaining, % of DMSO control (lower = more inhibition) in experiment [8] is 102%. Also, in [9], the parasite growth, % of control (lower = inhibition) turned out to be 104%.
In the case of `COc1nc(C)nc(Cl)c1NC1=NCCN1`, the result in experiment [1] and in experiment [2] was inactive. For the same compound, the Potency entry in experiment [3], in experiment [4] and in [5] was “inactive” each time. Further, the max response in [6] is 0.253% (inactive) and 33% (inactive). In experiment [7], the parasite growth, % of DMSO control turned out to be 89.8%. Further, in [8], the parasite growth remaining, % of DMSO control (lower = more inhibition) is 89.9%. Also, in experiment [9], the parasite growth, % of control (lower = inhibition) is 92.6%.
Turning to `O=C(CCCN1CCC(O)(c2ccc(Cl)cc2)CC1)c1ccc(F)cc1`, the result in experiment [1], in experiment [2] and in experiment [10] was inactive. Also, the results for the max response in experiment [11] and in [12] were -9.04% (inactive) and -20.6% (inactive), respectively. Moreover, in experiment [13], the Potency entry was “inactive”.

Values taken from PubChem BioAssay (NCATS).
